Experimental data: ChEMBL document CHEMBL3988442, “University of Dundee, Small-Polar-MMV Screening Library” (2021)
Where “and” joins values, the source holds several entries; their conditions need not be identical. Identical values can stand only once. About 900 (1.7%) of roughly 53,000 compounds showed an effect of 50% or more. Many of the other results were omitted from the sample, so strong results are more common in it than they were.

Test system: Mycobacterium tuberculosis
Assay: Cornell - Phenotypic assay to identify agents that inhibit growth of Mycobacterium tuberculosis
Type: functional
Parameters: scale not given: direction of the effect not stated beside the values

Row | SMILES | Percent Effect (10 mM as filed; unlikely as a test dose) | Percent Effect (10 mM, 10 mM as filed; unlikely as a test dose)
1 | COCCN1CC[C@]2(CN(C(=O)c3ccc[nH]3)C[C@H]2C)C1=O | 14.18% | 
2 | CNc1cc(C2CCCN2C(=O)c2ccc(=O)[nH]n2)ccn1.O=CO (stereo unspecified) | 2.671% | 
3 | Cc1cccc(C(=O)N2C[C@H](NS(C)(=O)=O)[C@@H]3OCCC[C@@H]32)n1 | 2.201% | 
4 | CCC(C)NC(=O)Nc1cccc(OC)c1 (stereo unspecified) | -23.11% | 
5 | COCC1COCCC12CCN(C(=O)COc1ccccc1C)CC2 (stereo unspecified) | -10.81% | 
6 | OCCN1CCN(Cc2cc(Cl)cc3cccnc23)CC1 | -20.78% | 
7 | O=C(NCc1ccc(OCC2CC2)nc1)C1COc2ccccc2O1 (stereo unspecified) | 16.73% | 
8 | Clc1ccc(N2CCN(CCCN3CCCCC3)CC2)nc1 | 25.77% | 
9 | Cc1cc(NC(=O)CN2CCCC2Cn2nc(C)nc2C)on1 (stereo unspecified) | 9.67% | 
10 | CC1c2ncc(COCC3CC3)n2CCN1C(=O)c1ccn(C)n1 (stereo unspecified) | 14.69% | 
11 | Cc1cncc(C2CCN(Cc3cnc(C)nc3)CC2)n1 | 56.88% | 
12 | CC(=O)NCCNC(=O)CCn1c(C)cc2ccccc21 | 15.36% | 
13 | Cn1cc(NC(=O)N2CCC(NS(C)(=O)=O)CC2)ccc1=O | 73.41% | 
14 | CCCN(CCn1c(=O)oc2ccccc21)CC1CC1 | 69.63% | 
15 | Fc1cc(F)cc(CN2CCC(c3cc4ncccc4cn3)CC2)c1 | 48.17% | 
16 | CC(=O)N1CCC(Cc2cccc(-c3ccnn3C)n2)CC1 | 35.75% | 
17 | Cc1cc(NC(=O)Cc2ccccc2O)c[nH]c1=O | 77.58% | 
18 | COCc1nc2cc(NCc3cc[nH]n3)ccc2o1 | 106.8% | 
19 | Cc1[nH]ccc1C(=O)N1CCOCC12CCCC2 | 102.6% | 
20 | Cc1ncc(CN(C)C)c(C2CCCN2c2ncccn2)n1 (stereo unspecified) | 3.651% | 
21 | Cc1cc(CNCc2c(C)n(CC(C)C)c3ccccc23)[nH]n1 | 57.75% | 
22 | CN(C)S(=O)(=O)c1ccc(-c2nc(C#N)c(NC(C)(C)C)o2)o1.Cl | 104.3% | 
23 | COC(=O)c1ccc(C(=O)NCC(O)c2cccn2C)cc1 (stereo unspecified) | 64.24% | 
24 | COCCNC(=O)c1c(-n2cnnn2)sc2c1CCCC2 | 24.57% | 
25 | CC(C)c1nc(O)c2nnn(C[C@@H]3CCCN(Cc4ccsc4)C3)c2n1 | 7.526% | 
26 | Cc1ccc(CNC(C)(C)c2noc(C(C)(C)C)n2)o1 | -0.4607% | 

Row | SMILES | Percent Effect (10 mM as filed; unlikely as a test dose) | Percent Effect (10 mM, 10 mM as filed; unlikely as a test dose)
27 | O=C(O)C(F)(F)F.O=C(O)C(F)(F)F.c1coc(CN2C[C@@H]3CCCO[C@@H]3[C@H](N3CCCC3)C2)c1 | -1.356% | 
28 | N#CCCN(CCC#N)C(=O)CN1CCCC1Cc1cccc(F)c1 (stereo unspecified) | 5.513% | 
29 | CCC1c2ccccc2CCN1CCNS(C)(=O)=O (stereo unspecified) | -0.3963% | 
30 | CCOC(=O)C1(Cc2ccccc2-c2ccccc2OC)CCNCC1.Cl | 1.496% | 
31 | CC(C)c1noc(C[S+]([O-])CC(=O)Nc2cc(F)ccc2F)n1 (stereo unspecified) | 57.68% | 
32 | COC(=O)N1CCN2C[C@H](CO)[C@@H](c3ccccc3)[C@H]2C1 | 9.303% | 
33 | CNc1nc(CS(=O)(=O)c2ccccc2)cs1 | 106.2% | 
34 | Cc1ccc2c(CC(=O)N(C)CCN(C)C)c(C)[nH]c2c1C.O=C(O)CC(O)(CC(=O)O)C(=O)O | 8.878% | 
35 | O=C(NCC(O)c1ccoc1)Nc1cccs1 (stereo unspecified) | 104.6% | 
36 | O=C(O)c1csc(S(=O)(=O)Nc2c(F)cccc2-n2cccn2)c1 | -80.25% | 
37 | CNc1nc2c(s1)C(c1cccc(F)c1F)CC(=O)N2 (stereo unspecified) | -9.045% | 
38 | OC1(CN2CCC(Cc3ncccn3)CC2)CCOCC1 | -20.94% | 
39 | CCc1noc(C(C)N2CCc3c(ncn3C3CC3)C2)n1 (stereo unspecified) | -20.08% | 
40 | CN1CCC(NC(=O)Nc2ccc(F)c(-n3cccc3)c2)C1=O (stereo unspecified) | 84.66% | 
41 | CC(C)(O)C1CCN(C(=O)Nc2nc(-c3ccccc3)ns2)CC1 | 105.1% | 
42 | Cc1ccc(C(=O)N2CC(=O)N(Cc3ccco3)CC(O)C2)cc1 (stereo unspecified) | 7.151% | 
43 | CSCCC1c2nc[nH]c2CCN1Cc1ccccc1C#N (stereo unspecified) | 19.15% | 
44 | COCc1ccc(CNC(=O)C2=NN(c3ccccc3)C(=O)CN2)cc1 | -8.016% | 
45 | COCC(O)CN(C)C(=O)NCc1ccc(-c2ccn[nH]2)cc1 (stereo unspecified) | -4.972% | 
46 | COCC(=O)N1C[C@@H](c2cccc(F)c2)[C@H]2[C@H]1CCCCCN2C(C)=O | -30.92% | 
47 | CC[C@H]1CN(C(=O)c2cccc(-n3cnnc3)n2)CC[C@@]1(C)O | -27.2% | 
48 | COc1ccccc1N1CCN(CC(=O)NC(C)c2ccco2)CC1 (stereo unspecified) | 25.38% | 
49 | Cn1ccc(CNC(=O)Nc2ccc(S(=O)(=O)C(F)F)cc2)c1 | 50.21% | 
50 | CC(NC(=O)N1CCN(c2ccc(Cl)cc2)CC1)C(=O)N1CCSCC1 (stereo unspecified) | 21.43% | 
51 | O=C(CCc1nnc(-c2ccsc2)o1)NCC1CCN(C2CC2)C1 (stereo unspecified) | -9.076% | 
52 | CCOC(C)c1nc(Cn2cc(C)cn2)cs1 (stereo unspecified) | 25.14% | 

Row | SMILES | Percent Effect (10 mM as filed; unlikely as a test dose) | Percent Effect (10 mM, 10 mM as filed; unlikely as a test dose)
53 | CN1CCCc2cc(-c3cncn3CCNC3CCS(=O)(=O)C3)ccc21.Cl (stereo unspecified) | 6.115% | 
54 | Cc1cc(C)n(C2CN(CC(=O)N(C)Cc3ccco3)C2)n1 | -1.246% | 
55 | CCN1CCCC(CNC(=O)C2(c3cc(C)cc(C)c3)CCC2)C1 (stereo unspecified) | -9.012% | 
56 | CCC(C)N(Cc1cnc(OC)nc1)Cc1ccsc1 (stereo unspecified) | -2.85% | 
57 | CCc1ccc(CN(C)C(=O)C(c2ccccc2F)N(C)C)nc1 (stereo unspecified) | 0.2159% | 
58 | O=c1c(S(=O)(=O)N2CCCCC2)cccn1Cc1ccccc1Cl | 9.959% | 
59 | COc1ccc(NC(=O)Cn2nc(C)c(C)cc2=O)c(OC)c1 | 11.71% | 
60 | O=C1CC(c2ccccc2)C2(CCN(Cc3ccccn3)CC2)N1 (stereo unspecified) | 1.787% | 
61 | COCCC(=O)Nc1ccnn1-c1ccccc1 | -2.555% | 
62 | CC(C)c1nccc(C2CC(=O)Nc3n[nH]c(C4CCC4)c32)n1 (stereo unspecified) | 28.48% | 
63 | Cc1cccc(CN2C[C@@H]3CN(C(=O)NC(C)C)C[C@@H]3C2=O)n1.O=C(O)C(F)(F)F | 25.36% | 
64 | CCn1nccc1C(=O)Nc1nc(C)c(C(C)=O)s1 | 37.96% | 
65 | Cc1ccc2[nH]c(C3CCN(CC(N)=O)CC3)nc2c1 | -20.2% | 
66 | O=C(NC1CCCN(c2ccccn2)C1)C1(c2ccccc2F)CC1 (stereo unspecified) | -27.34% | 
67 | O=C(O)C(F)(F)F.O=C(O)C(F)(F)F.c1cnc(N2CCO[C@H]3CN(Cc4ccsc4)C[C@H]32)nc1 | 5.511% | 
68 | CCc1c(C)nc2cc(C3CCN(Cc4ccc(F)cc4)C3)nn2c1O (stereo unspecified) | -30.4% | 
69 | O=C(O)C(F)(F)F.O=C([C@@H]1CCO[C@@H]2CCN(Cc3ccsc3)C[C@@H]21)N1CCCC1 | 13.31% | 
70 | CCOc1ncccc1CNCc1c(C(C)C)nn(C)c1N(C)C | -29.31% | 
71 | COCCN1C(=O)CC(N2CCN(c3ccc(OC)cc3)CC2)C1=O (stereo unspecified) | 55.38% | 
72 | CC(C)c1nn(C)c(N(C)C)c1CNCC(O)c1ccccc1F (stereo unspecified) | 40.49% | 
73 | Cc1cccnc1CN(C)C(C(=O)O)c1ccc(-c2ccn[nH]2)cc1 (stereo unspecified) | 83.57% | 
74 | CCOC(=O)CC(c1cccc(OC)c1OC)c1c(C)[nH][nH]c1=O (stereo unspecified) |  | 39.38% and 50.02%
75 | Cc1nn(C)c2nc(N(CCN(C)C)C3CCCC3)sc12 | 19.35% | 
76 | COc1ncccc1CNCc1c(C(C)C)nn(C)c1N(C)C | 63.07% | 
77 | Fc1ccc(F)c(CN2CCC(c3cnccn3)CC2)c1 | -8.862% | 
78 | CCC(=O)N1CCCCC1c1nc(CN(C)C(C)=O)cc(N(C)C)n1 (stereo unspecified) | 49.36% | 

Row | SMILES | Percent Effect (10 mM as filed; unlikely as a test dose) | Percent Effect (10 mM, 10 mM as filed; unlikely as a test dose)
79 | CCn1ccc(CNC(=O)c2cc(OC)cc(OC)c2)n1 | 3.102% | 
80 | NC(=O)C1CCN(c2nccc(-c3c[nH]nc3C3CCCCC3)n2)CC1 | 12.19% | 
81 | CN(CCN1CCOC1=O)CC(=O)Nc1cc(F)cc(F)c1 | -4.563% | 
82 | Nc1cccnc1N1CCN(c2ccccc2)CC1 | 11.1% | 
83 | O=C1CN([C@@H]2CC[C@@H](NS(=O)(=O)c3ccc(F)cc3)[C@H]2O)CCN1 | 42.43% | 
84 | CC(=O)Nc1nc(C(=O)NC(C)c2ccc(C#N)cc2)cs1 (stereo unspecified) | 12.08% | 
85 | O=S(=O)(Nc1ccc(N2CCOCC2)cc1)c1cccc(F)c1 | 107.6% | 
86 | CC(C)CN1Cc2c(C(=O)N(C)C)ncn2-c2ccccc2S1(=O)=O | -10.19% | 
87 | O=C(O)C(F)(F)F.O=C1N(CC2CC2)CCC12CCN(Cc1ccoc1)CC2 | -1.631% | 
88 | Cl.c1csc(-c2noc(C3CCCNC3)n2)c1 (stereo unspecified) | 9.745% | 
89 | COCc1cccc(CNc2cnn(C(C)(C)C)c(=O)c2Cl)c1 | 17.4% | 
90 | CC(C)(C)C(=O)NCCC(=O)NC(C)(C)c1ccc2c(c1)OCO2 | 11.96% | 
91 | COCC(O)CN(C)c1ccnc2cc(Br)ccc12 (stereo unspecified) | 6.843% | 
92 | c1cncc(-c2nc3c(c(NCC4(c5ccncc5)CC4)n2)CCC3)c1 | 21.3% | 
93 | CCOc1cccc(COC(=O)c2ccc(Cl)cn2)n1 | 25.49% | 
94 | COc1cccc(CNC(=O)c2ccccc2-n2cnc(CN)c2)c1 | -31.51% | 
95 | COC(=O)Cc1cccc(NC(=O)Cc2ccon2)c1 | 10.84% | 
96 | Cc1ccc(NC(=O)CNc2cccc3c2CCCC3)c(Br)c1 | 51.04% | 
97 | CC1CCN(Cc2ccccc2CNC(=O)C2CNC(=O)N2)CC1 (stereo unspecified) | -0.9762% | 
98 | Cc1nn(C)c(C)c1C1CCCN1CCCC#N (stereo unspecified) | -3.092% | 
99 | CCNC(c1ccc(CC)cc1)c1cccnc1 (stereo unspecified) | -41.16% | 
100 | CC1CCN(c2ccc(=O)n(CC(=O)NCCc3ccccc3)n2)CC1 | 45.57% | 
101 | CCN1CCCc2cc(CN3CCc4c(nc(C)[nH]c4=O)C3)ccc21 | 3.807% | 
